Assay results taken from PubChem BioAssay.
Calls of active or inactive are those of the source. Unless noted, how the calls were made is not given here.

How the values were obtained:
[1] = system: Wnt5a (protein binding on small-molecule microarray); assay: Wnt5a binders on small-molecule microarray, primary screen, biophysical, 635/667 nm fluorescence (AID 1142); settings: 635 nm fluorescence, higher = more signal;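 further: fluorescence read at 667 nm with signal to noise per printed feature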
[2] = cell viability in Huh7 cells, primary screen, cytotoxicity control for HCV replication inhibitor project, CellTiter-Glo luminescence, basal, 48 h (AID 1143); settings: Huh7 HCV replicon, higher = more signal, called active from +8 up or from −8 down;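 further: Huh7 hepatoma cells carrying a hepatitis C replication reporter with no stimulus; test concentration not given here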
[3] = P. aeruginosa biofilm formation inhibitors, primary screen, PAO1 strain, BacTiter-Glo luminescence, LB-PBS (AID 1144); settings: 12 h, higher = more signal
[4] = CREB reporter modulators without forskolin, primary screen, cell-based, PC12, CRE-LacZ reporter, unstimulated (AID 1145); settings: no forskolin, luminescence, 4.5 h, higher = more signal, called active from +8 up or from −8 down
[5] = CREB reporter modulators under forskolin, primary screen, cell-based, PC12, CRE-LacZ reporter, forskolin-stimulated (AID 1146); settings: luminescence, 4.5 h, higher = more signal, called active from +8 up or from −8 down;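 further: PC12 cells with 6xCRE LacZ reporter stimulated by forskolin 10 µM; beta-galactosidase reporter signal reflecting CREB driven transcription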
[6] = biological target: Streptavidin (Streptomyces avidinii) (UniProt P22629); assay: streptavidin binders on small-molecule microarray, primary screen, artefact control for SMM compound annotation, biophysical, 635/667 nm fluorescence (AID 1147); settings: streptavidin binding, higher = more signal;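 further: signal reflects streptavidin binding to arrayed compounds as a control protein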
[7] = small-molecule binders of probe aInhba, primary screen, biochemical, small-molecule microarray, 635/667 nm fluorescence (AID 1148); settings: higher = more signal;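 further: score merges 667nm spot fluorescence with signal-to-noise for antibody binding to printed compounds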
[8] = biological target: Torsin-1A (Homo sapiens) (UniProt O14656); assay: torsin A binders from cell lysate, primary screen, small-molecule microarray, wild-type, 635/667 nm (AID 1149); settings: COS7 hTOR1A-WT lysate, 635 nm fluorescence, higher = more signal
[9] = biological target: Torsin-1A (Homo sapiens) (UniProt O14656); assay: small-molecule binders of mutant TOR1A in lysate, primary screen, cell lysate, small-molecule microarray, COS7 lysate, 635/667 nm fluorescence (AID 1150); settings: COS7 hTOR1A mutant lysate, 635 nm fluorescence, higher = more signal;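 further: score pools 667 nm emission and signal to noise measuring lysate protein binding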
[10] = system: Sonic hedgehog protein (Shh); assay: small-molecule binders of Shh protein, primary screen, biochemical, small-molecule microarray, 635/667 nm fluorescence (AID 1151); settings: small-molecule microarray binding, 635 nm fluorescence; higher = more signal;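 further: Shh protein binding to compounds spotted on small-molecule microarray slides; score combines spot fluorescence intensity with signal-to-noise across triplicate slides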
[11] = E. coli DRC41 culture turbidity changes, primary screen, E. coli filamentation inducer project, strain DRC41, OD650, 48 h (AID 1152);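 further: E. coli MC1000 strain DRC41 lacking acrAB efflux pump and sulA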; settings: E. coli DRC41 (acrAB sulA), higher = more signal, called active from +8 up or from −8 down
[12] = small-molecule binders of probe aLefty1, primary screen, biochemical, small-molecule microarray, 635/667 nm fluorescence (AID 1153); settings: higher = more signal;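 further: score merges spot fluorescence with signal-to-noise ratio from the scanned slide images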
[13] = PSAC antagonists in infected red cells, primary screen, cell-based, P. falciparum Indochina, OD700, 1 h (AID 1154); settings: P. falciparum Indochina infected RBC osmotic lysis, higher = more signal, called active from +8 up or from −8 down
[14] = PSAC antagonists in infected red cells, primary screen, cell-based, P. falciparum Indochina, OD700, 2 h (AID 1155);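 further: lysis reports solute entry through the parasite surface anion channel PSAC; channel blockers reduce lysis of infected cells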; settings: P. falciparum Indochina infected erythrocytes, osmotic lysis OD700; higher = more signal, called active from +8 up or from −8 down
[15] = osmotic lysis modulators in infected erythrocytes, primary screen, PSAC antagonist project, cell-based, P. falciparum Indochina, OD700, 3 h (AID 1156); settings: higher = more signal, called active from +8 up or from −8 down
[16] = PSAC antagonists in infected red cells, primary screen, cell-based, P. falciparum Indochina, OD700, 18 h (AID 1157); settings: P. falciparum Indochina infected erythrocytes, osmotic lysis OD700, 18 h; higher = more signal, called active from +8 up or from −8 down
[17] = modulators of S6 phosphorylation in cells, primary screen, cell-based, A549, cytoblot, luminescence, serum-stimulated (AID 1158); settings: A549 phospho-S6 cytoblot, 5 h, higher = more signal;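 further: serum-stimulated A549 lung adenocarcinoma cells; signal is phosphorylated S6 detected by cytoblot immunostaining with HRP secondary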
[18] = biological target: NADPH oxidase 2 (Homo sapiens) (UniProt P04839); assay: NOX2-dependent H2O2 signal modulators, primary screen, NOX inhibitor project, cell-based, HEK293-NOX2, PMA-stimulated, Amplex Red fluorescence (AID 1159); settings: 45 min, higher = more signal, called active from +8 up or from −8 down; further: test concentration not given here
[19] = biological target: NADPH oxidase 4 (Homo sapiens) (UniProt Q9NPH5); assay: NOX4-dependent H2O2 signal modulators, primary screen, NOX inhibitor project, cell-based, HEK293-NOX4, tetracycline-induced, Amplex Red fluorescence (AID 1160); settings: 45 min, higher = more signal, called active from +8 up or from −8 down
[20] = biological target: NADPH oxidase 5 (Homo sapiens) (UniProt Q96PH1); assay: NOX5-dependent H2O2 signal modulators, primary screen, NOX inhibitor project, cell-based, HEK293-NOX5, Amplex Red fluorescence (AID 1161); settings: HEK293-NOX5, ionomycin, 45 min, higher = more signal
Sequence of NADPH oxidase 5 (Homo sapiens) (Q96PH1 whole entry, looked up): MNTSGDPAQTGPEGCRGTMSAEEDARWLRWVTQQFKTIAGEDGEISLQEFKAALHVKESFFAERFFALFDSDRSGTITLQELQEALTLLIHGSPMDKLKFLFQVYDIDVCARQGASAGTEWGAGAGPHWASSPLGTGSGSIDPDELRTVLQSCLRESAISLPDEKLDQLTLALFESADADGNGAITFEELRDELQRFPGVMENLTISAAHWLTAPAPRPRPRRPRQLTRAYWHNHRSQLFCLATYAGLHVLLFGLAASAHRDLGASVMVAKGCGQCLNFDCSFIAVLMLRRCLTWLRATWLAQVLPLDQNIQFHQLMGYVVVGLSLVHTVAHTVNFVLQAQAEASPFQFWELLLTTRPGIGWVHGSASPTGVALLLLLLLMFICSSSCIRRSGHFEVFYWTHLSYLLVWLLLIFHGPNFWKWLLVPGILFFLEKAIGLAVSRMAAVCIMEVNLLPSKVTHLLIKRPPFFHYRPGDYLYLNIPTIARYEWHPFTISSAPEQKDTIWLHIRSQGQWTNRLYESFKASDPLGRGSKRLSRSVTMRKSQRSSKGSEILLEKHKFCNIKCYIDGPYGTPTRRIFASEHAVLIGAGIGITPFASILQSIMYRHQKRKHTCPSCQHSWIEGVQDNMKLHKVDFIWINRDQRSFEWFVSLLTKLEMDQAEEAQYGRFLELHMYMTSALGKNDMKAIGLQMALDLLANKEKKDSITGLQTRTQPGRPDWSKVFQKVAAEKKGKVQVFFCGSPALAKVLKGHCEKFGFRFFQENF

Sequence of NADPH oxidase 4 (Homo sapiens) (Q9NPH5 whole entry, looked up): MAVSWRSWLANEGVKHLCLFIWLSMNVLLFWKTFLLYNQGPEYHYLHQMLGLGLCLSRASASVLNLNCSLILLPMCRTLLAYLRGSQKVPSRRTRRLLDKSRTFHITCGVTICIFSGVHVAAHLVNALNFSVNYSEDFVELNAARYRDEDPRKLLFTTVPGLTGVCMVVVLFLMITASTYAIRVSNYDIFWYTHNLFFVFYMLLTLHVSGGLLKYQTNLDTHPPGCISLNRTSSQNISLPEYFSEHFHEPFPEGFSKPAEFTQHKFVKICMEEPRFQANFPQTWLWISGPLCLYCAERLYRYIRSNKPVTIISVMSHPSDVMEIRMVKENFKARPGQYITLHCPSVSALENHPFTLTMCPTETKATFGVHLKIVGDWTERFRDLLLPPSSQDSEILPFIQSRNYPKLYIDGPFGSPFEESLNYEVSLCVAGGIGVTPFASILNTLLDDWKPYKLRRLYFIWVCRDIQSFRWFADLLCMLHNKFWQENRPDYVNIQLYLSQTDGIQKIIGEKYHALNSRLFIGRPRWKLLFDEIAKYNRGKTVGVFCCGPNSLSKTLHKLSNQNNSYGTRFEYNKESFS
Sequence of NADPH oxidase 2 (Homo sapiens) (P04839 whole entry, looked up): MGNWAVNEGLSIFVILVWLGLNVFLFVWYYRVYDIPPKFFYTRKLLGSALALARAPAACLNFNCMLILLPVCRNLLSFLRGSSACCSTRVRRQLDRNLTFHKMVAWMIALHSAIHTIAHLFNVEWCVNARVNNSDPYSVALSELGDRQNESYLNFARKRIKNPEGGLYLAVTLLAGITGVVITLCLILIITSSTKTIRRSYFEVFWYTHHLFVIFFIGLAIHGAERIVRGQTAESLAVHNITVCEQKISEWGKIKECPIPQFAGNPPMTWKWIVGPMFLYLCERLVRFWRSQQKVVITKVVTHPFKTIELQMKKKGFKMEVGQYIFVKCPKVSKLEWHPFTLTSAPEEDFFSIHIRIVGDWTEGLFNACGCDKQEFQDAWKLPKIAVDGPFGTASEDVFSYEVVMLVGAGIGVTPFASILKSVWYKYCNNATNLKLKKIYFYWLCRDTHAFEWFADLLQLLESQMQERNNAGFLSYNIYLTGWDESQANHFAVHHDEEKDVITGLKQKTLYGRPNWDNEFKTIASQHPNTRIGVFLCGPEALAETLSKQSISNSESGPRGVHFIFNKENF
Sequence of Torsin-1A (Homo sapiens) (O14656 whole entry, looked up): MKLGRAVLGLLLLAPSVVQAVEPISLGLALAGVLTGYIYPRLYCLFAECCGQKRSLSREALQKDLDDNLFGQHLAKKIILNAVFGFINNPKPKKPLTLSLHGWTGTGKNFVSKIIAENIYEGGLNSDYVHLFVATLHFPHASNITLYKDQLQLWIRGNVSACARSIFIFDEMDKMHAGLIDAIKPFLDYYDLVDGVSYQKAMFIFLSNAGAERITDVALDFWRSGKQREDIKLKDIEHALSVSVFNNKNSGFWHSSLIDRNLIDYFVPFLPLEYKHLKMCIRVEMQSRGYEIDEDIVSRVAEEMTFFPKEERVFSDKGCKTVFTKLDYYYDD
Sequence of Streptavidin (Streptomyces avidinii) (P22629 whole entry, looked up): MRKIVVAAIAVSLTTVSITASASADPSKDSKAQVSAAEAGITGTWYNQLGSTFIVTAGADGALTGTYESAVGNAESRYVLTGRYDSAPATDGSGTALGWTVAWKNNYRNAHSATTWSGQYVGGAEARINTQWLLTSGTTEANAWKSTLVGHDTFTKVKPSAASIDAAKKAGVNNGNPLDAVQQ

Row | Structure (SMILES) | composite z-score [1] | z-score [2] | z-score [3] | z-score [4] | z-score [5] | composite z-score [6] | composite z-score [7] | composite z-score [8] | composite z-score [9] | composite z-score [10] | z-score [11] | composite z-score [12] | z-score [13] | z-score [14] | z-score [15] | z-score [16] | z-score [17] | z-score [18] | z-score [19] | z-score [20]
1 | CO[C@H]1O[C@H](CO)[C@@H](OC(=O)Nc2ccc(Br)cc2)[C@H](OC(=O)c2cc3ccccc3[nH]2)[C@H]1OC(=O)c1cc2ccccc2[nH]1 | 0.363 | -6.05 (inactive) | -2.24 (inactive) | 2.38 (inactive) | -1.15 (inactive) | 1.22 | 0.0342 | 0.154 | 0.46 | 0.819 | 1.99 (inactive) | 0.12 | 1.39 (inactive) | -1.16 (inactive) | -0.368 (inactive) | -0.464 (inactive) | 1.16 | -2.75 (inactive) | -0.642 (inactive) | -2.04
2 | CC1(C)[C@@H]2CC(C(O)C3C=CC4C(=O)N(c5ccccc5)C(=O)C4N3Nc3ccccc3)=C[C@H]1C2 (stereo not given in full) | 0.0836 | 0.355 (inactive) | -0.959 (inactive) | 1 (inactive) | 0.874 (inactive) | 0.595 | 0.571 | -0.37 | -0.233 | -0.385 | -1.16 (inactive) | -0.012 | 4.78 (inactive) | 0.741 (inactive) | -0.343 (inactive) | 1.29 (inactive) | -1.04 | -1.47 (inactive) | -2.94 (inactive) | -3.08
3 | C=CCC(OC(C)=O)[C@@H]1[C@@H](N(Cc2ccc(-c3cccc(C(F)(F)F)c3)o2)C(=O)c2ccc(-c3ccccc3)cc2)c2cc(OCCCO)ccc2N1C(=O)c1ccc(-c2ccccc2)cc1 (stereo not given in full) | -0.0065 | 0.42 (inactive) | 0.103 (inactive) | 0.0176 (inactive) | 0.262 (inactive) | 0.0998 | -0.0403 | -0.0662 | 0.0093 | 0.32 | -0.894 (inactive) | -0.169 | 0.566 (inactive) | 0.434 (inactive) | 0.0785 (inactive) | 0.508 (inactive) | 0.0635 | -1.27 (inactive) | -1.05 (inactive) | 0.713
4 | CCOC(=O)[C@H]1CC=C2CC1C(=O)N1CCC[C@@H]1[C@@H]2O[Si](C)(C)C(C)(C)C (stereo not given in full) | -0.395 | -6.23 (inactive) | -0.451 (inactive) | -0.776 (inactive) | -0.661 (inactive) | -1.49 | -0.238 | -0.55 | -0.83 | 0.398 | -0.94 (inactive) | -0.471 | 2.09 (inactive) | 0.493 (inactive) | -0.42 (inactive) | 0.378 (inactive) | -0.409 | 0.461 (inactive) | -0.625 (inactive) | -3.9
5 | CN1C(=O)[C@]2(Cc3ccccc3)N=C(c3ccc(OCCCO)cc3)O[C@@H]2c2ccccc21 | 0.928 | -4.61 (inactive) | -1 (inactive) | 0.456 (inactive) | -1.12 (inactive) | 0.0004 | 0.112 | 0.428 | 0.628 | 1.15 | -0.105 (inactive) | -0.157 | 33.7 (active) | 32.4 (active) | 2.34 (inactive) | 3.54 (inactive) | 0.435 | -2.02 (inactive) | -0.608 (inactive) | -1.93
6 | O=C1O[C@H](c2ccccc2)[C@H](c2ccccc2)N2[C@H]1[C@@H](C(=O)O)[C@]1(C(=O)Nc3ccc(C#CCCO)cc31)[C@H]2c1ccc(O)cc1 | -0.0604 | -1.04 (inactive) | 0.301 (inactive) | -1.28 (inactive) | -1.37 (inactive) | -0.668 | 0.161 | 0.309 | 0.499 | 0.0441 | 1.4 (inactive) | 0.334 | 1.43 (inactive) | 0.4 (inactive) | 0.735 (inactive) | 0.531 (inactive) | 0.282 | -0.185 (inactive) | -0.455 (inactive) | 0.157
7 | COc1ccc(COC2OC[C@]3(C)[C@H]4C5=C(CN3C(=O)OC(C)(C)C)[C@H](C)C(CO)C(CO)C5CC[C@@H]24)cc1 (stereo not given in full) | 0.0447 | -0.422 (inactive) | 0.669 (inactive) | 0.966 (inactive) | 1.99 (inactive) | 1.25 | 0.483 | 1.32 | 0.156 | 0.0407 | -2.31 (inactive) | 0.638 | 1.81 (inactive) | 0.0544 (inactive) | 1.95 (inactive) | 0.741 (inactive) | -0.139 | -0.543 (inactive) | -3.44 (inactive) | -3.88
8 | O=C1NC(=O)C2C1C=CC(C(O)Cc1ccccc1)N2Nc1ccc(Cl)cc1Cl (stereo not given) | -0.209 | -0.0389 (inactive) | -0.171 (inactive) | 0.44 (inactive) | 0.115 (inactive) | 0.889 | 0.0345 | -0.0973 | 1.12 | -0.546 | -0.78 (inactive) | 0.599 | 4.35 (inactive) | 0.953 (inactive) | 0.273 (inactive) | 1.15 (inactive) | -0.834 | -1.28 (inactive) | -5.02 (inactive) | -1.9
